Here are results for 20 compounds from PubChem BioAssay (NCATS).

Results filed as inconclusive are left out. Activity calls are given as the source filed them. Unless noted, calls follow the shape of the full dose curve.
Potency is read from the fitted curve at half-maximal effect.

The first experiment in a line: Cell Viability - Hek293 (AID 427;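 active = compounds whose dose-response curve shows a full or clear partial loss of cell viability, called from curve shape rather than a numeric limit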;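 also: cells exposed to compound for 40 hours at 37 °C before reading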). To be noted: qHTS. The gist of the method: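 AC50 values derive from Hill-modelled concentration-response of ATP-based luminescence, normalized between DMSO-only and 100 uM tamoxifen controls. Cells were exposed in complete culture medium for 40 hr at 37 °C before detection.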
Background: qHTS replaces the single test concentration by a dilution series.
`O=C(O)CCCCC1CCSS1` (centres undefined): the Potency was > 92 µM (inactive).
For `CC(=O)Nc1ccccc1`, the Potency is > 92 µM (inactive).
As for `Cc1c(N(C)C)c(=O)n(-c2ccccc2)n1C`, the Potency was > 92 µM (inactive).
Take `CC(=O)Nc1cccc(O)c1`: the Potency is > 92 µM (inactive).
In the case of `O=C1C(c2[nH]c3ccccc3c2O)=Nc2ccccc21`, the Potency is > 92 µM (inactive).
Regarding `CC1CC(OC(=O)c2ccccc2O)CC(C)(C)C1` (centres undefined), the Potency is > 92 µM (inactive).
On to `CC(=O)OCC(COC(C)=O)OC(C)=O`, for which the Potency is > 92 µM (inactive).
Turning to `O=C1c2cccc(O)c2C(=O)c2c(O)cccc21`, the Potency is > 92 µM (inactive).
The same measure, in the same setting: for `CCCCCC(N)=O` the value was > 92 µM (inactive); for `CCCC(O)C(CC)CO` (centres undefined), > 92 µM (inactive); for `FC(F)(F)C(Cl)Br` (centres undefined), > 92 µM (inactive).
Still for that read-out and setting: as for `CCCCCCCC(=O)OCC(COC(=O)CCCCCCC)OC(=O)CCCCCCC`, the figure is > 92 µM (inactive); as for `CCCCOC(=O)c1ccc(N)cc1`, > 92 µM (inactive).
Turning to `CC(=O)Nc1ccc(C(=O)O)cc1`, the Potency was > 92 µM (inactive).
`O=C(c1ccccc1)C(O)c1ccccc1` (centres undefined): the Potency is > 92 µM (inactive).
On to `CCN(CC)C(=O)c1cccc(C)c1`, for which the Potency was > 92 µM (inactive).
Take `COc1ccc(O)cc1`: the Potency was > 92 µM (inactive).
Turning to `C=CCNC(N)=S`, the Potency was > 92 µM (inactive).
With `Nc1ccc(S(=O)(=O)c2ccc(N)cc2)cc1`, the Potency was > 92 µM (inactive).
For the compound `Cc1cc(=O)[nH]c(=S)[nH]1`, the Potency was > 92 µM (inactive).

The nature of another experiment: Cell Viability - HepG2 (AID 433).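 Also: potency for ATP loss meaning cytotoxicity.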 The following applies: qHTS. The gist of the method:
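Cytotoxicity read as ATP loss (CellTiter-Glo luminescence) after 40 hr compound exposure of HepG2, 1500 cells/well, 37 °C. AC50 by Hill equation; 0% set by DMSO, 100% inhibition by 100 uM tamoxifen.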
On to `O=C(O)CCCCC1CCSS1` (centres undefined), for which the Potency is > 92 µM (inactive).
On the same count and under the same terms, as for `CC(=O)Nc1ccccc1`, the figure is > 92 µM (inactive).
Same read-out and setting: for `Cc1c(N(C)C)c(=O)n(-c2ccccc2)n1C` the value was > 92 µM (inactive); for `CC(=O)Nc1cccc(O)c1`, > 92 µM (inactive).
Take `O=C1C(c2[nH]c3ccccc3c2O)=Nc2ccccc21`: the Potency was > 92 µM (inactive).
In the case of `CC1CC(OC(=O)c2ccccc2O)CC(C)(C)C1` (centres undefined), the Potency was > 92 µM (inactive).
As to `CC(=O)OCC(COC(C)=O)OC(C)=O`, the Potency is > 92 µM (inactive).
For `O=C1c2cccc(O)c2C(=O)c2c(O)cccc21`, the Potency was > 92 µM (inactive).
Regarding `CCCCCC(N)=O`, the Potency is > 92 µM (inactive).
With `CCCC(O)C(CC)CO` (centres undefined), the Potency was > 92 µM (inactive).
For `FC(F)(F)C(Cl)Br` (centres undefined), the Potency was > 92 µM (inactive).
Take `CCCCCCCC(=O)OCC(COC(=O)CCCCCCC)OC(=O)CCCCCCC`: the Potency is > 92 µM (inactive).
Take `CCCCOC(=O)c1ccc(N)cc1`: the Potency was > 92 µM (inactive).
As for `CC(=O)Nc1ccc(C(=O)O)cc1`, the Potency is > 92 µM (inactive).
Take `O=C(c1ccccc1)C(O)c1ccccc1` (centres undefined): the Potency is > 92 µM (inactive).
For `CCN(CC)C(=O)c1cccc(C)c1`, the Potency is > 92 µM (inactive).
Consider `COc1ccc(O)cc1`, for which the Potency is > 92 µM (inactive).
On to `C=CCNC(N)=S`, for which the Potency is > 92 µM (inactive).
For `Nc1ccc(S(=O)(=O)c2ccc(N)cc2)cc1`, the Potency was > 92 µM (inactive).
The same measure, in the same setting: for `Cc1cc(=O)[nH]c(=S)[nH]1` the value was > 92 µM (inactive).

The next experiment in a line: Cell Viability - MRC5 (AID 434).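 Also: potency reflects cytotoxicity seen as loss of intracellular ATP.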 To be noted: MRC5 lung fibroblast viability, qHTS. The gist of the method:
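ATP luminescence read-out (CellTiter-Glo, 20 min RT) after 40 hr, 37 °C compound exposure of 1500 MRC5 cells/well. Data normalized to DMSO (basal) and 100 uM tamoxifen (100% inhibition); AC50 from standard Hill equation.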
In the case of `O=C(O)CCCCC1CCSS1` (centres undefined), the Potency was > 92 µM (inactive).
For the compound `CC(=O)Nc1ccccc1`, the Potency was > 92 µM (inactive).
Still for that read-out and setting: as for `Cc1c(N(C)C)c(=O)n(-c2ccccc2)n1C`, the figure is > 92 µM (inactive); as for `CC(=O)Nc1cccc(O)c1`, > 92 µM (inactive); as for `O=C1C(c2[nH]c3ccccc3c2O)=Nc2ccccc21`, > 92 µM (inactive).
Consider `CC1CC(OC(=O)c2ccccc2O)CC(C)(C)C1` (centres undefined), for which the Potency was > 92 µM (inactive).
Turning to `CC(=O)OCC(COC(C)=O)OC(C)=O`, the Potency was > 92 µM (inactive).
As to `O=C1c2cccc(O)c2C(=O)c2c(O)cccc21`, the Potency was > 92 µM (inactive).
`CCCCCC(N)=O`: the Potency was > 92 µM (inactive).
As for `CCCC(O)C(CC)CO` (centres undefined), the Potency was > 92 µM (inactive).
In the case of `FC(F)(F)C(Cl)Br` (centres undefined), the Potency is > 92 µM (inactive).
Same read-out and setting: for `CCCCCCCC(=O)OCC(COC(=O)CCCCCCC)OC(=O)CCCCCCC` the value was > 92 µM (inactive).
On the same count and under the same terms, for `CCCCOC(=O)c1ccc(N)cc1` the value was > 92 µM (inactive); for `CC(=O)Nc1ccc(C(=O)O)cc1`, > 92 µM (inactive).
`O=C(c1ccccc1)C(O)c1ccccc1` (centres undefined): the Potency was > 92 µM (inactive).
`CCN(CC)C(=O)c1cccc(C)c1`: the Potency was > 92 µM (inactive).
For the compound `COc1ccc(O)cc1`, the Potency was > 92 µM (inactive).
Still for that read-out and setting: for `C=CCNC(N)=S` the value was > 92 µM (inactive); for `Nc1ccc(S(=O)(=O)c2ccc(N)cc2)cc1`, > 92 µM (inactive).
For `Cc1cc(=O)[nH]c(=S)[nH]1`, the Potency was > 92 µM (inactive).

A short description of the next experiment: Cell Viability - SK-N-SH (AID 435). The following applies: SK-N-SH neuroblastoma cell viability qHTS. In outline: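 qHTS cytotoxicity: CellTiter-Glo ATP luminescence after 40 h compound exposure of human neuroblastoma SK-N-SH cells at 37 °C. AC50 derived by Hill-equation fitting, with DMSO as basal and 100 uM tamoxifen as full inhibition.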
For the compound `O=C(O)CCCCC1CCSS1` (centres undefined), the Potency was > 92 µM (inactive).
Take `CC(=O)Nc1ccccc1`: the Potency is > 92 µM (inactive).
The same measure, in the same setting: as for `Cc1c(N(C)C)c(=O)n(-c2ccccc2)n1C`, the figure is > 92 µM (inactive); as for `CC(=O)Nc1cccc(O)c1`, > 92 µM (inactive).
In the case of `O=C1C(c2[nH]c3ccccc3c2O)=Nc2ccccc21`, the Potency was > 92 µM (inactive).
As for `CC1CC(OC(=O)c2ccccc2O)CC(C)(C)C1` (centres undefined), the Potency was > 92 µM (inactive).
Regarding `CC(=O)OCC(COC(C)=O)OC(C)=O`, the Potency was > 92 µM (inactive).
With `CCCCCC(N)=O`, the Potency is > 92 µM (inactive).
On the same count and under the same terms, for `CCCC(O)C(CC)CO` (centres undefined) the value was > 92 µM (inactive); for `FC(F)(F)C(Cl)Br` (centres undefined), > 92 µM (inactive).
Regarding `CCCCCCCC(=O)OCC(COC(=O)CCCCCCC)OC(=O)CCCCCCC`, the Potency was > 92 µM (inactive).
Consider `CCCCOC(=O)c1ccc(N)cc1`, for which the Potency is > 92 µM (inactive).
On to `CC(=O)Nc1ccc(C(=O)O)cc1`, for which the Potency is > 92 µM (inactive).
Regarding `O=C(c1ccccc1)C(O)c1ccccc1` (centres undefined), the Potency is > 92 µM (inactive).
Regarding `CCN(CC)C(=O)c1cccc(C)c1`, the Potency was > 92 µM (inactive).
Same read-out and setting: as for `COc1ccc(O)cc1`, the figure is > 92 µM (inactive); as for `C=CCNC(N)=S`, > 92 µM (inactive); as for `Nc1ccc(S(=O)(=O)c2ccc(N)cc2)cc1`, > 92 µM (inactive).
As to `Cc1cc(=O)[nH]c(=S)[nH]1`, the Potency is > 92 µM (inactive).
